Compound activity: PubChem BioAssay, National Center for Advancing Translational Sciences (NCATS)
TDP1 cell CPT: DT40-hTDP1 cell growth loss with CPT. chicken DT40 Tdp1-/-;hTDP1 cells + 20 nM CPT, ATP luminescence, 48 h. hit rate 12% among 420,000. AID 686979. Potency, µM (series often up to 46.2 µM), for inactives: at the highest dose activity change, negative = growth inhibition, usual class: inhibitors; further: potency means the concentration at half of the fitted maximal effect; nearly all actives have a fitted effect of over 55% in size
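Chicken DT40 Tdp1-/- cells stably complemented with human TDP1 were seeded at 400 cells/well in medium containing 20 nM camptothecin, exposed to pin-transferred compounds, and grown at 37 °C for at least 48 hr. Viability was read as ATP luminescence.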
IL-1B inflam inh: inhibitors of inflammasome signaling (IL-1 beta secretion); hit rate 4.7% among 360,000; activity change, % at 57.5 µM; THP-1 LPS/ATP IL-1B secretion, AlphaLISA, 16 h; active compounds read low; in the data active means activity change below about -50%; inconclusive means mostly about -30% to -49%
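Secreted IL-1B measured by AlphaLISA bead assay after 16 h compound exposure of THP-1 cells; compounds (final up to 57.5 uM) added 1 h before LPS (250 ng/mL) and ATP (1.25 mM) stimulation; lower signal means less secretion.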
DT40 TDP1 no CPT: qHTS for Inhibitors of human tyrosyl-DNA phosphodiesterase 1 (TDP1): qHTS in cells in absence of CPT; hit rate 15% among 420,000; Potency, µM (series often up to 46.2 µM), without a hit: at the top dose activity change, negative = growth inhibition, actives largely listed as inhibitors; DT40 Tdp1-/- hTDP1 cells, no CPT, ATP luminescence, 48 h; further: potency means the concentration at half of the fitted maximal effect; nearly all actives have a fitted effect of over 55% in size
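Chicken DT40 Tdp1-/- cells stably complemented with human TDP1 were seeded at 400 cells/well with DMSO in place of 20 nM camptothecin. After compound pinning, cells grew at least 48 hr at 37 °C; viability read by CellTiter-Glo luminescence.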
HT1080 IDH1KD tx: toxicity to HT-1080 IDH1 knockdown cells (counter line) | Potency, µM (top dose mostly 46.1 µM), for inactives: at the highest dose activity, negative = toxicity, usual class: cytotoxic | hit rate 2% among 360,000 | HT-1080 IDH1 knockdown viability, ATP luminescence, 48 h;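 further: potency means the concentration at half of the fitted maximal effect; 0% = DMSO wells and -100% = cell-free medium wells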
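In this qHTS, HT-1080 cells depleted of IDH1 are exposed for 48 h at 37 °C to compound titrations. Toxicity is scored from CellTiter-Glo luminescence, with DMSO as full viability and medium alone as none.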
HT1080-NT tox: kills 2HG-producing HT-1080-NT fibrosarcoma cells; HT-1080-NT fibrosarcoma viability, CellTiter-Glo ATP luminescence, 48 h; AID 686970; Potency, µM (series often up to 46.1 µM), for inactives: top-dose activity, negative = less viability, actives largely listed as cytotoxic; hit rate 1.6% among 360,000;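 further: NT is the 2HG producing partner of a matched IDH1 knockdown line; potency means the concentration at half of the fitted maximal effect; 0% = DMSO-treated cells and -100% = media-only wells without cells; nearly all actives have a fitted effect of over 55% in size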
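A 48-hour cytotoxicity screen used HT-1080-NT cells plated 2 hours before compound delivery. ATP-based CellTiter-Glo luminescence measured viability, normalized to DMSO and no-cell controls.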
* = called active by the depositor; [ ] = remark or other dose. Hits are enriched below; roughly 19% of the tested compounds scored in any of these assays. Unless noted, the call rests on the fitted dose curve; in most records, active means well fitted curve in the direction sought with a large enough effect; inconclusive means small, poorly fitted or top-dose-only effect, or another doubt; inactive means no such curve, though single readings can be large; an effect the other way counts as inactive or inconclusive. Unless noted, on the % scale 0 is the no-effect control and ±100 the full control effect.

Screening C=C1CCC[C@]2(C)C[C@H]3OC(=O)C(CN(Cc4ccc(OC)c(OC)c4)CC(C)O)[C@H]3CC12 (stereo partly drawn) returned TDP1 cell CPT inconclusive, IL-1B inflam inh -97.8*, DT40 TDP1 no CPT 18.4µM*, HT1080 IDH1KD tx inconclusive and HT1080-NT tox inconclusive.
COc1ccc2c(=O)c3c(=O)n(Cc4ccco4)c(C(C)C)nc3oc2c1 was read as TDP1 cell CPT 2.7%, IL-1B inflam inh -7.3, DT40 TDP1 no CPT -23.4%, HT1080 IDH1KD tx -9.2% and HT1080-NT tox 2.7%.
O=C(Nc1ccc(Cc2ccncc2)cc1)C1CCC(N2C(=O)C3CC=CCC3C2=O)CC1 (stereo not drawn) was read as TDP1 cell CPT 20.6µM*, IL-1B inflam inh -70.6*, DT40 TDP1 no CPT 15.8µM*, HT1080 IDH1KD tx -20.6% and HT1080-NT tox -25.0%.
COc1cc2c(cc1OC)C1CCC3=C([C@H](C)OC3=O)N1CC2 (stereo partly drawn) was read as TDP1 cell CPT 15.5%[9.04 µM] and DT40 TDP1 no CPT 9.3%[9.04 µM].
For CCOC(=O)c1ccccc1NC(=O)Cn1nnc2sc3c(c2c1=O)CCCC3 the results were TDP1 cell CPT -15.1% and DT40 TDP1 no CPT 1.1%.
`Cc1ccc(CNC(=O)c2cnc3c(-c4ccc(F)cc4)c(C)nn3c2C)o1` gave TDP1 cell CPT -6.7% and DT40 TDP1 no CPT -44.5%.
`CCc1ccc(C(=O)N2CCC(c3nc4ccccc4s3)CC2)cc1` gave TDP1 cell CPT inconclusive, IL-1B inflam inh -0.4, DT40 TDP1 no CPT inconclusive, HT1080 IDH1KD tx -17.2% and HT1080-NT tox -3.1%.
COc1ccc(C(=Cc2ccccc2)C(=O)O)cc1 was read as TDP1 cell CPT 10.4%, IL-1B inflam inh 9.1, DT40 TDP1 no CPT -12.4%, HT1080 IDH1KD tx 3.8% and HT1080-NT tox -0.8%.
Screening O=c1c2ccccc2nc(COc2ccccc2)n1/N=C/c1cn[nH]c1-c1ccccc1 returned TDP1 cell CPT 20.6µM*, IL-1B inflam inh -8.6, DT40 TDP1 no CPT 16.4µM*, HT1080 IDH1KD tx -26.8% and HT1080-NT tox -24.0%.
CSc1ccc(CCNC(=O)CCc2c(C)nc3ncnn3c2C)cc1 was read as TDP1 cell CPT 9.6% and DT40 TDP1 no CPT 3.6%.
For CCCC(=O)Nc1ccc2c(c1)nc(CN1CCN(C(=O)OCC)CC1)n2CC the results were TDP1 cell CPT 3.66µM*, IL-1B inflam inh 75.2, DT40 TDP1 no CPT 2.31µM*, HT1080 IDH1KD tx inconclusive and HT1080-NT tox inconclusive.
`Nn1c(SC/C=C/c2ccccc2)nnc1-c1ccco1` gave TDP1 cell CPT -7.6%, IL-1B inflam inh -13.0, DT40 TDP1 no CPT -28.0%, HT1080 IDH1KD tx 12.4% and HT1080-NT tox 2.1%.
O=C(c1ccccc1F)N(Cc1ccc2c(c1)OCO2)Cc1cc2cc3c(cc2n2nnnc12)OCO3 was read as TDP1 cell CPT -7.2%, IL-1B inflam inh 3.6, DT40 TDP1 no CPT inconclusive, HT1080 IDH1KD tx 7.8% and HT1080-NT tox 7.5%.
For CCc1cc(=O)oc2cc(C)cc(O)c12 the results were TDP1 cell CPT inconclusive, IL-1B inflam inh 7.7, DT40 TDP1 no CPT inconclusive, HT1080 IDH1KD tx 3.3% and HT1080-NT tox 0.3%.
For CSc1ccc(/C=C(\C(=O)O)c2ccc(S(=O)(=O)N3CCCC3)s2)cc1 the results were TDP1 cell CPT 4.4%, IL-1B inflam inh 9.3, DT40 TDP1 no CPT 11.1%, HT1080 IDH1KD tx 0.3% and HT1080-NT tox 0.0%.
CCc1ccc(CNC(=O)c2cc(=O)[nH]c3ccc(S(=O)(=O)N4CCCCC4)cc23)cc1 was read as TDP1 cell CPT -1.6% and DT40 TDP1 no CPT 4.8%.
For O=c1[nH]nc(Cc2ccc(-c3cccc(Cl)c3)o2)c2ccccc12 the results were TDP1 cell CPT 16.4µM*, IL-1B inflam inh 53.3, DT40 TDP1 no CPT inconclusive, HT1080 IDH1KD tx inconclusive and HT1080-NT tox inconclusive.
O=C(Nc1ccon1)c1ccc(Cl)c(S(=O)(=O)N2CCCCC2)c1 was read as TDP1 cell CPT inconclusive, IL-1B inflam inh inactive, DT40 TDP1 no CPT 23.1µM*, HT1080 IDH1KD tx -25.8% and HT1080-NT tox -13.6%.
For CCOc1ccc2cc(S(=O)(=O)N3CCN(C)CC3)ccc2c1 the results were TDP1 cell CPT inconclusive, IL-1B inflam inh -4.0, DT40 TDP1 no CPT 23.1µM*, HT1080 IDH1KD tx -1.2% and HT1080-NT tox -5.3%.
`C[C@H]1CN(S(=O)(=O)C(C)(C)C)[C@H](CCO)/C1=C\c1ccccc1` gave TDP1 cell CPT -28.7%, IL-1B inflam inh 30.5, DT40 TDP1 no CPT -11.0%, HT1080 IDH1KD tx -2.1% and HT1080-NT tox -0.5%.
For Cc1ccc(-c2nc3ccccc3[nH]2)cc1NC(=O)COc1ccc(Cl)cc1Cl the results were TDP1 cell CPT 6.51µM* and DT40 TDP1 no CPT 5.17µM*.
`O=C(Nc1ccc(Cl)cc1)Nc1nnc(CSc2ccc(Cl)cc2)s1` gave TDP1 cell CPT 4.61µM*, IL-1B inflam inh -58.4*, DT40 TDP1 no CPT 2.59µM*, HT1080 IDH1KD tx 29.5% and HT1080-NT tox 16.9%.
Cn1c(C(=O)Nc2ccc3c(c2)OCCO3)cc2c(=O)n(C)c3ccccc3c21 was read as TDP1 cell CPT 13µM*, IL-1B inflam inh -68.6*, DT40 TDP1 no CPT 11.6µM*, HT1080 IDH1KD tx -28.3% and HT1080-NT tox -26.6%.
`COc1ccc(C(N)c2csc(NC(=O)Nc3ccccc3C(C)(C)C)n2)cc1` (stereo not drawn) gave TDP1 cell CPT inconclusive, IL-1B inflam inh -29.3, DT40 TDP1 no CPT inconclusive, HT1080 IDH1KD tx inconclusive and HT1080-NT tox inconclusive.
For CCOC(=O)C1=C(CN2CCN(c3cccc(Cl)c3)CC2)NC(=O)NC1c1ccc(Cl)cc1 (stereo not drawn) the results were TDP1 cell CPT inconclusive and DT40 TDP1 no CPT 20.6µM*.
Screening CCOC(=O)C1=C(c2ccccc2)NC(=O)NC1c1cc(OC)c(OC)c(OC)c1 (stereo not drawn) returned TDP1 cell CPT -13.8%, IL-1B inflam inh 2.7, DT40 TDP1 no CPT 0.1%, HT1080 IDH1KD tx 4.4% and HT1080-NT tox 7.2%.
CCOC(=O)C1=C[C@@H](CC)N(S(=O)(=O)c2ccc(C)cc2)[C@H]1c1ccccc1 was read as TDP1 cell CPT 23.1µM*, IL-1B inflam inh 11.8, DT40 TDP1 no CPT 14.6µM*, HT1080 IDH1KD tx -27.2% and HT1080-NT tox -7.9%.
`CC(=O)n1cc([C@H]2C=C(C(=O)N3CCN(Cc4ccc5c(c4)OCO5)CC3)O[C@@H](OCCCCO)C2)c2ccccc21` gave TDP1 cell CPT 16.4µM*, IL-1B inflam inh -15.5, DT40 TDP1 no CPT inconclusive, HT1080 IDH1KD tx -24.3% and HT1080-NT tox -18.1%.
`CC(=O)N(Cc1ccc2c(c1)OCO2)C1CC(=O)N(CCc2ccccc2)C1=O` (stereo not drawn) gave TDP1 cell CPT -16.1%, IL-1B inflam inh -17.0, DT40 TDP1 no CPT -6.7%, HT1080 IDH1KD tx -1.3% and HT1080-NT tox 1.4%.
Screening COc1ccc(-c2coc3c(C(=O)NCCN(C)C)cccc23)c(C)c1 returned TDP1 cell CPT inconclusive, IL-1B inflam inh -21.4, DT40 TDP1 no CPT inconclusive, HT1080 IDH1KD tx 16.4µM* and HT1080-NT tox 25.9µM*.
